# Results published in PubChem BioAssay (NCATS).
# Unmarked numbers belong to inactive results. Results filed as inconclusive are left out. A call without a number means that no potency is given here. The source made the active and inactive calls. Unless noted, calls come from the whole dose curve; as a rule, active = well fitted curve in the direction sought with a large enough effect; inconclusive = small, poorly fitted or top-dose-only effect, or another doubt; inactive = no such curve, though single readings can be large; an effect the other way counts as inactive or inconclusive.
# Assays:
# [1] = Validation of Assay for Modulators of Lamin A Splicing (AID 1459; active = well fitted curve in the direction sought with a large enough effect in the signal ratio; the % refers to the signal ratio;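 note: cells exposed to compound for two days before reading; ratio rise marks activators and ratio drop marks inhibitors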)
# Summary of the method: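 S3 HeLa cells stably expressing a lamin A-EGFP splicing minigene and DsRed2 were seeded at 600 cells/well in Opti-MEM with 2% FBS, pin-dosed, and incubated 48 hrs at 37 °C, 5% CO2. Laser-scanning cytometry (488 nm) gave GFP/RFP total intensity ratio.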
# [2] = target: DNA repair nuclease/redox regulator APEX1 (Homo sapiens) (UniProt P27695); test: qHTS Validation Assay for Inhibitors of the Human Apurinic/apyrimidinic Endonuclease 1 (APE1) (AID 1705;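 note: TAMRA fluorescence gain over two minutes as APE1 cuts a quenched THF abasic duplex; series mostly up to about 57 µM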)
# Sequence of DNA repair nuclease/redox regulator APEX1 (Homo sapiens) (P27695 whole entry, looked up): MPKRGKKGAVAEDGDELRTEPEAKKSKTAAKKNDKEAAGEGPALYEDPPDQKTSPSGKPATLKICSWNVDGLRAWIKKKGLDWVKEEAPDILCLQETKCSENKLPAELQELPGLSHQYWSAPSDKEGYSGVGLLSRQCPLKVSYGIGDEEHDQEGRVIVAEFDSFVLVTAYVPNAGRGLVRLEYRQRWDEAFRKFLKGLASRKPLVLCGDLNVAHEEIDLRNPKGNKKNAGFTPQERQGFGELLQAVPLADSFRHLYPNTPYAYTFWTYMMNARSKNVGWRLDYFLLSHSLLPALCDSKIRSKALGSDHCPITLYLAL
# Summary of the method: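 Human APE1 was preincubated with compound for 15 min at room temperature, then 50 nM (final) THF-abasic double-stranded DNA substrate bearing 5'-TAMRA and 3'-BHQ-2 was added. Incision-driven fluorescence rise (ex 525/em 598 nm) was read kinetically.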
# [3] = Counterscreen for APE1 Inhibitors: Fluorescent Dye Displacement Validation Assay (AID 1707)
# Summary of the method: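 ThO 250 nM + dsDNA 50 nM (THF abasic site, 5'-TAMRA), Tris-HCl pH7.5/50mM NaCl/2 mM MgCl2/0.01% Tween-20; compounds pin-transferred; ex 480/em 540 nm endpoint. Neutral = no compound; no-DNA ThO wells = negative control.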
# [4] = target: Endonuclease 4 (Escherichia coli (strain K12)) (UniProt P0A6C1); test: Counterscreen for APE1 Inhibitors: qHTS Validation Assay for Inhibitors of Endonuclease IV (AID 1708)
# Summary of the method: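 E. coli EndoIV at 2 nM final, preincubated 15 min at room temperature with compound, then 50 nM TAMRA/BHQ-2 THF abasic-site duplex added. Buffer: 50 mM Tris-HCl pH 7.5, 50 mM NaCl, 2 mM MgCl2, 1 mM DTT, 0.01% Tween-20. Kinetic fluorescence increase, third minus first read.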
# [5] = qHTS for differential inhibitors of proliferation of Plasmodium falciparum line GB4 (AID 1816); settings: Potency: Plasmodium falciparum GB4 proliferation inhibition;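 note: parasite growth measured after 72 h incubation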; note: potency is the fitted concentration of half-maximal effect
# [6] = qHTS for differential inhibitors of proliferation of Plasmodium falciparum line 3D7 (AID 1876); note: potency is the fitted concentration of half-maximal effect
# [7] = qHTS for differential inhibitors of proliferation of Plasmodium falciparum line D10 (AID 1877);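 note: parasites grown with compound for 72 h before DNA staining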; note: potency is the fitted concentration of half-maximal effect
# [8] = qHTS for differential inhibitors of proliferation of Plasmodium falciparum line Dd2 (AID 1882); settings: Potency: Plasmodium falciparum Dd2 proliferation inhibition; note: nearly all actives have a fitted effect of over 65% in size; note: potency is the fitted concentration of half-maximal effect
# Summary of the method: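 Dd2-infected erythrocytes (0.3% parasitemia, 2.5% hematocrit final) incubated with compound 72 h at 37 C, 5% CO2; lysed with saponin/Triton buffer containing SYBR Green I, incubated overnight in the dark, then read by fluorescence (485/535 nm). Normalized to 0.29 uM artemisinin and DMSO.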
# [9] = qHTS for differential inhibitors of proliferation of Plasmodium falciparum line HB3 (AID 1886); settings: Potency: Plasmodium falciparum HB3 proliferation inhibition;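 note: parasites grown with compound for 72 h before SYBR Green readout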; note: potency is the fitted concentration of half-maximal effect
# [10] = target: ATP-dependent DNA helicase Q1 (Homo sapiens) (UniProt P46063); test: qHTS Validation Assay for Inhibitors of RecQ-Like Dna Helicase 1 (RECQ1) (AID 2353)
# Sequence of ATP-dependent DNA helicase Q1 (Homo sapiens) (P46063 whole entry, looked up): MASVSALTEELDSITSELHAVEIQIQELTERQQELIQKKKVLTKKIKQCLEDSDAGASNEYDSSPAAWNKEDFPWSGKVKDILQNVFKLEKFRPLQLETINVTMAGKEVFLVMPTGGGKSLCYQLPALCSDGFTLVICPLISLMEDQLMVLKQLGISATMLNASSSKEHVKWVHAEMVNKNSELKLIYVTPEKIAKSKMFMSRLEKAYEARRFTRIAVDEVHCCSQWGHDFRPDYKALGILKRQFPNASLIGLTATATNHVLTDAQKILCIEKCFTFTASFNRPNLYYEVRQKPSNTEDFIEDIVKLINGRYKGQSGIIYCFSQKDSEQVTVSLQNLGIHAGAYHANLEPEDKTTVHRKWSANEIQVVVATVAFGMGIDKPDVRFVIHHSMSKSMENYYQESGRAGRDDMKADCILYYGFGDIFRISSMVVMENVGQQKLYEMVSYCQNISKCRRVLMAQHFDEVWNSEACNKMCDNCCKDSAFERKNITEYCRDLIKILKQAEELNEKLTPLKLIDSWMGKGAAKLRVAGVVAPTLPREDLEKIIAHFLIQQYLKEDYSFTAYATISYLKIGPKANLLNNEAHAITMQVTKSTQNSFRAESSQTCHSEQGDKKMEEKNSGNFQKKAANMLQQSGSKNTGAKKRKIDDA
# Summary of the method: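 50 nM RECQ1T1 preincubated 15 min with compound in Tris pH 8.0 buffer with MgCl2, DTT, Tween-20 and 2.5 ug/ml poly(dI-dC); started with 200 nM TAMRA/BHQ-2 forked duplex and 2 mM ATP. Unwinding read as fluorescence (525/598 nm), two reads 2 h apart.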
# [11] = Validation screen for small molecules that induce DNA re-replication in MCF 10A normal breast cells (AID 463097); note: nearly all actives have a fitted effect of over 60% in size
# Summary of the method: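 Readout: Hoechst nuclear fluorescence intensity, 405 ex / 500-530 em, by scanning plate imager; re-replication scored as increase in nuclei with elevated DNA content. Cells exposed to compound 48 hr, 37 C, 5% CO2 beforehand.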
# [12] = Quantitative high throughput screen for delayed death inhibitors of the malarial parasite plastid, 96 hour incubation (AID 488745); note: nearly all actives have a fitted effect of over 70% in size; note: potency is the fitted concentration of half-maximal effect
# Summary of the method: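 Infected erythrocytes were added to compound in Albumax-supplemented RPMI 1640 at 0.1% parasitemia and 2% hematocrit (final), incubated 96 h at 37 C under 5% CO2, then luciferase reagent was added and luminescence measured.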
# [13] = Quantitative high throughput screen for delayed death inhibitors of the malarial parasite plastid, 48 hour incubation (AID 488752); note: nearly all actives have a fitted effect of over 65% in size; note: potency is the fitted concentration of half-maximal effect
# Summary of the method: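 Readout is firefly luciferase luminescence from a reporter integrated into the parasite genome, with lower signal taken as inhibited growth. Infected red cells (0.1% parasitemia, 2% hematocrit final) are cultured with compound for one 48 h cycle at 37 C.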
# [14] = target: Transient receptor potential cation channel subfamily V member 1 (Homo sapiens) (UniProt Q8NER1); test: HTS Assay for Compounds that Act as Enhancers of the Vanilloid Receptor 1 (AID 488979)
# Sequence of Transient receptor potential cation channel subfamily V member 1 (Homo sapiens) (Q8NER1 whole entry, looked up): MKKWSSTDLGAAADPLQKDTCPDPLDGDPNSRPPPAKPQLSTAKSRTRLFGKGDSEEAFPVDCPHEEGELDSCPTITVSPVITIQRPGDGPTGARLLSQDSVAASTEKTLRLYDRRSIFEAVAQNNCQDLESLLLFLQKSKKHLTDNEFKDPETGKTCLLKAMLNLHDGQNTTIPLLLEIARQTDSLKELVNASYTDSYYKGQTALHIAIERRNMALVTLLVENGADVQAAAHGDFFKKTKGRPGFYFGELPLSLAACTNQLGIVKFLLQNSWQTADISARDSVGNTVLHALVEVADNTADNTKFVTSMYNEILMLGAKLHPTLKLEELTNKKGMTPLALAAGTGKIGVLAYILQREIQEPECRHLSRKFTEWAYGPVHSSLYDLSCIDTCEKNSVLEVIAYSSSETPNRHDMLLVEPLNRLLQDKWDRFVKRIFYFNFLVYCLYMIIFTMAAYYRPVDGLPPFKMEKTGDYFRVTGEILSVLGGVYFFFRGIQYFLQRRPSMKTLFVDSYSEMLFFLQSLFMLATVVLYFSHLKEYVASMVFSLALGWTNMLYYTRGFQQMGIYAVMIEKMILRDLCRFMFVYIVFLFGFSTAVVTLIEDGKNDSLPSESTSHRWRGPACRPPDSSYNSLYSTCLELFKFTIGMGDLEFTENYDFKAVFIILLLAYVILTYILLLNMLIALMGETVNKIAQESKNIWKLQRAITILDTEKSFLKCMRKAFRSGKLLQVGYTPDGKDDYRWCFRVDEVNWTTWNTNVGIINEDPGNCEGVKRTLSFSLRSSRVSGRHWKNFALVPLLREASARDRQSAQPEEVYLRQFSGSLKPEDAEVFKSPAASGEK
# Summary of the method: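 TRPV1 cells loaded with Fluo-8 calcium dye; compound added and Ca2+ signal (ex 480/em 520 nm) followed 3 min, then capsaicin at EC20 added and read 2 more min to detect enhancement.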
# [15] = target: Thyrotropin receptor (Homo sapiens) (UniProt P16473); test: qHTS Assay for Antagonists of the Thyroid Stimulating Hormone Receptor (AID 488980); note: series mostly up to about 58 µM
# Sequence of Thyrotropin receptor (Homo sapiens) (P16473 whole entry, looked up): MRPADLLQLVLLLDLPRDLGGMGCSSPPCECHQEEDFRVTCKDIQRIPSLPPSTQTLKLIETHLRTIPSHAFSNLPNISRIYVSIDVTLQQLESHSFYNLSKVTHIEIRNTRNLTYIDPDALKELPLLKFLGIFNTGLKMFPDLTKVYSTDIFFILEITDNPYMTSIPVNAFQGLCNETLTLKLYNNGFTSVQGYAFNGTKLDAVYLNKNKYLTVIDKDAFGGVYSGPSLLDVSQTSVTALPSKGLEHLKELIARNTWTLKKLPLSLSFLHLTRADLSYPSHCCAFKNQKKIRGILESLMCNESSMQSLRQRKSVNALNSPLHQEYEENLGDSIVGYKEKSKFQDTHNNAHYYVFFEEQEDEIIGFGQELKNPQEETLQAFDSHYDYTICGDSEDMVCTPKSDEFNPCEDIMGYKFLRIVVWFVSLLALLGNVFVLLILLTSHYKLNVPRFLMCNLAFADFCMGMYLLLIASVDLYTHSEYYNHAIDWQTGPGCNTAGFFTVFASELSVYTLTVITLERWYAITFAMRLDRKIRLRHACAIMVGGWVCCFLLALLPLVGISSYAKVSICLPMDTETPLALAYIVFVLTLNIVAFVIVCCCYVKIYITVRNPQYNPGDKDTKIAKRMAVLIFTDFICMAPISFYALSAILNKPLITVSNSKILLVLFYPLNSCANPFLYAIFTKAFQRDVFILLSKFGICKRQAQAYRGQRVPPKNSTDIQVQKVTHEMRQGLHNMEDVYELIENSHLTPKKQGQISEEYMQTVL
# Summary of the method: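 HEK293 cells transfected with human TSHR, suspended in HEPES-buffered HBSS with 70 uM RO 20-1724, were treated with compounds plus TSH at EC80 (4 nM final). cAMP was measured by competitive HTRF (cryptate anti-cAMP antibody, cAMP-d2 acceptor).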
# [16] = target: Thyrotropin-releasing hormone receptor (Homo sapiens) (UniProt P34981); test: qHTS for Small Molecule Agonists and Allosteric Enhancers of Human TRH Receptor: Validation Screen for Agonists (AID 493127;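 active = calcium activation more than 3 SD above the typical response in the agonist read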;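 note: intracellular calcium rise by fluo-8 fluorescence before TRH EC20 addition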); settings: TRH receptor agonist cell assay; at 2 µM; hits give high values
# Sequence of Thyrotropin-releasing hormone receptor (Homo sapiens) (P34981 whole entry, looked up): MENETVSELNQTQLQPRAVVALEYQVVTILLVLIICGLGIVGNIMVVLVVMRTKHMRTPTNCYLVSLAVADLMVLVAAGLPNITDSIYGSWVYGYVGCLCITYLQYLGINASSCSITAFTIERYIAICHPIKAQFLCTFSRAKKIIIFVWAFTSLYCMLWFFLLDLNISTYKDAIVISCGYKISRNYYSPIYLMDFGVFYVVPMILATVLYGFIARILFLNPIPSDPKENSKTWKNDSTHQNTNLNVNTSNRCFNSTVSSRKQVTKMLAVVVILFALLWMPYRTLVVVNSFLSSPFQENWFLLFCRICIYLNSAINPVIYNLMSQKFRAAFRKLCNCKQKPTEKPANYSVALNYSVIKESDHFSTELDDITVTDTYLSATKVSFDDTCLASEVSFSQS
# Summary of the method: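 Cells 2000/well, 10% FCS, 18 h 33.5C/5% CO2 → fluo-8 Ca dye, RT 30 min–1.5 h → FDSS baseline 10 × 1 s → compound added → 230 cycles (1 s/cycle) agonist mode. TRH controls.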
# [17] = target: Galactokinase (Homo sapiens) (UniProt P51570); test: qHTS Validation Assay for Inhibitors of Human Galactokinase (GALK) (AID 493189)
# Sequence of Galactokinase (Homo sapiens) (P51570 whole entry, looked up): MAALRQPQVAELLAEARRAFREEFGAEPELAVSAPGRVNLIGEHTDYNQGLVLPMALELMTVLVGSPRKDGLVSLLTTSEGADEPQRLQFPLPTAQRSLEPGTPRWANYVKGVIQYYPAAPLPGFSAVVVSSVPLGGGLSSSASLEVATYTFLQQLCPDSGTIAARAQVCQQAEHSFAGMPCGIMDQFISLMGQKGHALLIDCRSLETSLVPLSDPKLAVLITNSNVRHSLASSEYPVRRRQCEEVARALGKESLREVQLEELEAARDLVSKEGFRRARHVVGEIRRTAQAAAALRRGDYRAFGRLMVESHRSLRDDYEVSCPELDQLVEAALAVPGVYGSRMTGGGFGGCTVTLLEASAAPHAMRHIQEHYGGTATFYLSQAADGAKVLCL
# Summary of the method: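 GALK (5 nM) with 35 uM ATP and 100 uM galactose in HEPES pH8.0, MgCl2, NaCl, DTT, BSA; 1 h at room temperature. Residual ATP read by Kinase-Glo Plus luminescence after 10 min.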
# [18] = Validation screen for small molecules that induce DNA re-replication in SW480 colon adenocarcinoma cells (AID 504364)
# Summary of the method: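 250 cells/well; compound pinned in; 48 hr, 37 C, 5% CO2; Hoechst added, 40 min; nuclear fluorescence imaged, 405 ex / 500-530 em; re-replication scored as increase in high-intensity nuclei.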
# [19] = target: Voltage-gated inwardly rectifying potassium channel KCNH2 (Homo sapiens) (UniProt Q12809); test: qHTS Assay for Small Molecule Inhibitors of the Human hERG Channel Activity (AID 588834);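 note: top concentration of the series differs between compounds; lower thallium flux fluorescence means stronger hERG block; nearly all actives have a fitted effect of over 50% in size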
# Sequence of Voltage-gated inwardly rectifying potassium channel KCNH2 (Homo sapiens) (Q12809 whole entry, looked up): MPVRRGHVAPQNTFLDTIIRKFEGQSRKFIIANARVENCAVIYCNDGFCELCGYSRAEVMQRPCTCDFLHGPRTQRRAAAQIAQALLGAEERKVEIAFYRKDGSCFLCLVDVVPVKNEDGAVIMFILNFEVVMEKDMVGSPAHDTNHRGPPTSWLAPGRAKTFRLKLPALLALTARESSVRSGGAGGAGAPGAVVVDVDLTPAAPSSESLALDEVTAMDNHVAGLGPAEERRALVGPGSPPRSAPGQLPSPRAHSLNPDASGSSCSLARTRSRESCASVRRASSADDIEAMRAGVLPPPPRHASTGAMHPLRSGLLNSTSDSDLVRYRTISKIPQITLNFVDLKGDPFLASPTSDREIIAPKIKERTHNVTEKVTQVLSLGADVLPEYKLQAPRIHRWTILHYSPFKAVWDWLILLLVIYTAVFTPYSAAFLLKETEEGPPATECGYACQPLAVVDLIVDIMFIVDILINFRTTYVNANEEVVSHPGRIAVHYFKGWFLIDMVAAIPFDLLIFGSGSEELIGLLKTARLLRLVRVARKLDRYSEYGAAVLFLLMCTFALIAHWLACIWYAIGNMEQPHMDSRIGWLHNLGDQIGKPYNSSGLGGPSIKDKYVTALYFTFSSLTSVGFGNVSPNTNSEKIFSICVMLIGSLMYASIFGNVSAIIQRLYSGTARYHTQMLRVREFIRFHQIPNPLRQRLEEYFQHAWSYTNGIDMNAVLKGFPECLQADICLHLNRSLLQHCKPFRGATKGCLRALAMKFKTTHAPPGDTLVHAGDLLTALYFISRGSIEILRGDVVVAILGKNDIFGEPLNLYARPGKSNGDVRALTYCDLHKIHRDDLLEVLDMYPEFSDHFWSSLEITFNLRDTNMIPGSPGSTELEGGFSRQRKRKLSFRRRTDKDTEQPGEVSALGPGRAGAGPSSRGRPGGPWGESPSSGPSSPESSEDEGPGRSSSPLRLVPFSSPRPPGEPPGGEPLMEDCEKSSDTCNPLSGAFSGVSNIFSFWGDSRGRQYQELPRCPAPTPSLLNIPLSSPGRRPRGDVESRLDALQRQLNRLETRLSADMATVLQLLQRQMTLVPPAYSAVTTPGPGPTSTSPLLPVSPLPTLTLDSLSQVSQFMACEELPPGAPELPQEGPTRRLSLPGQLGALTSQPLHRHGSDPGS
# Summary of the method: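 U2OS cells transduced with hERG via BacMam (MOI ~100), plated 2000/well, loaded with FluxOR thallium dye, compound ~10 min, then stimulation buffer; fluorescence decrease read kinetically; AC50 from Hill fits.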
SMILES,outcome [1],Potency [2],Potency [3],outcome [4],Potency [5],Potency [6],Potency [7],Potency [8],Potency [9],Potency [10],outcome [11],Potency [12],Potency [13],outcome [14],outcome [15],activation [16] [%],outcome [17],outcome [18],Potency [19]
OC[C@H]1O[C@@H](n2cnc3c(NC4CCCC4)ncnc32)[C@H](O)[C@H]1O,inactive,inactive,inactive,inactive,inactive,inactive,inactive,inactive,inactive,inactive,inactive,inactive,inactive,inactive,inactive,-0.438,inactive,inactive,inactive
COC(=O)c1c(-c2cc(OC)c(OC)c(OC)c2)c2ccc(OCc3ccccn3)cc2c(=O)n1-c1ccc(N)cc1,inactive,inactive,inactive,–,2.82 µM (active),3.98 µM (active),7.08 µM (active),2 µM (active),2.82 µM (active),inactive,inactive,7.38 µM (active),9.28 µM (active),inactive,inactive,-4,inactive,inactive,–
COc1cc2c(cc1OC)C(c1ccccc1)CN(C)CC2 (stereo not given),inactive,inactive,inactive,inactive,–,14.1 µM (active),–,–,–,inactive,inactive,inactive,inactive,inactive,inactive,1.81,inactive,inactive,–
CNc1ncnc2c1ncn2[C@@H]1O[C@H](CO)[C@H](O)[C@H]1O,inactive,inactive,inactive,inactive,inactive,inactive,inactive,inactive,inactive,inactive,–,–,–,inactive,inactive,1.06,inactive,inactive,inactive
COc1cc(=O)n(C)c2c(OCC(O)C(C)(C)O)cccc12 (stereo not given),inactive,inactive,inactive,inactive,inactive,inactive,inactive,inactive,inactive,inactive,inactive,inactive,inactive,inactive,inactive,0.812,inactive,inactive,inactive
